Out of some 31,000 sequences screened, about 1,400 (4.5%) were called active. The full list was thinned out, with actives kept by preference. Unmarked numbers belong to inactive results.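 How the source made its calls: active means median seed-adjusted z-score above 1 or below -1; inactive means the rest.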

We go through 69 sequences from PubChem BioAssay AID1347426 (Functional Genomics Laboratory (NCATS/FGL), 2020).

The nature of the experiment: Novel Modifiers of Survival Motor Neuron (SMN) Protein: Gene Identification via Genome-wide siRNA Screen. Conditions: HEK293T SMN2-luciferase reporter, siRNA knockdown, 72 h; actives lie on both sides. The source says:
Spinal muscular atrophy (SMA) is the most common neuromuscular autosomal recessive disorder and one of the leading genetic causes of infant death. SMA results from mutations inducing loss of function or deletion in the survival of motor neuron-1 gene (SMN1), leading to deficiency of the survival motor neuron (SMN) protein. Although a second nearly identical gene, SMN2, is retained in humans, its expression primarily produces an aberrantly spliced isoform that is largely unstable and quickly degraded. We performed a genome-wide RNAi screen using a cell-based reporter assay to identify genes and pathways that modulate SMN protein stability. The screen identified over 200 genes that led to the greatest increase or decrease in luciferase expression.
Using HEK293T cells stably expressing a luciferase reporter that combines the promoter and splicing based cassettes in tandem with the major portion of the native SMN2 cDNA with luciferase, we performed a genome-wide RNAi screen to identify modulators of SMN protein levels. Luciferase is expressed when full-length SMN protein is generated with luminescence signal proportional to SMN protein levels. Our luciferase-based reporter assay was used to screen Ambion Silencer Select Human Druggable Genome siRNA library (10418 genes, 3 unique siRNAs per gene) using lipid-based reverse transfection.
Briefly, 1 pmol of each siRNA was spotted to a well of a 384-well plate (Corning, Corning, NY) and 20 microL of serum-free DMEM containing […] of Lipofectamine RNAiMax (Life Technologies, Carlsbad, CA) was then added to each well. Transfected cells were maintained at 37 degrees C in 5% CO2 for 72 hours, 20 microL of ONE-Glo Reagent (Promega) was added to wells for luciferase quantification. Raw luminescence reads were normalized to Ambion(R) Silencer(R) Negative Control #2 siRNA, then log10 transformed. A robust statistical measure of median absolute deviation (MAD) to standardize siRNA activities from each screen. Common Seed Analysis was used to help prioritize clean hits as opposed to those appearing to arise from seed based off-target effects. Candidate modulators were defined as the genes having a MAD score greater than 1.0 or less than -1.0.
For the sequence GCCUCACAUUUUCUAAUGATT against RRM2, the median seed-adjusted z-score is -3.84 (active).
For CGAAGACACGUAGCCCUAATT against PUS3, the median seed-adjusted z-score is 0.584.
Turning to CUAUUAGGUUGACCAAUAATT against OSGEPL1, the median seed-adjusted z-score is -0.708.
Under CGAACCAUUUCAUCACGUATT against MARS2 stands -0.00523; under GCUUACGGCUUGUACCUGATT against SFRS17A, -0.389; under CCUUUACAAAUAACGGAUATT against NHLRC2, 0.548.
The figure for GGAGACAUCUGACCCAGCATT against ARHGAP9 is 0; for CCUUCCCUCUACACCAUCATT against COPZ2 it is -1.23 (active); for GGUAAAAUCAAGUACCAUATT against TIGD2 it is -0.13.
For GUCCAAAUACAGUCUCUUATT against MAP3K14, the median seed-adjusted z-score is -0.0609.
In the case of CCUCAGAUCUGAUGUCCAATT against VPS4A, the median seed-adjusted z-score was 0.
Turning to GGAGGACGGCUUCUACGAATT against KCNJ9, the median seed-adjusted z-score is -0.0832.
Under CAAGGUUCUUGGUUGGGUATT against ZDHHC13 stands -0.381.
As to GAGACAGCCUGAUGGAGAATT against STC1, the median seed-adjusted z-score was -1.36 (active).
Under CUACUGUCCUGAUGUAUCATT against MYF5 stands -0.786; under GACUGAUCCCUCUACUUCATT against SNTG1, 0.167.
Consider GCUUUAUAAGUGUAGCGAATT against ZNF749, for which the median seed-adjusted z-score was 0.911.
Under GGACGAUGCUGAUACGGUATT against NOP2 stands 1.15 (active); under GGGAAGAACAGAAUACUGATT against ZNF563, 0.00283.
Under GCCCACAUGUUUAAGGACATT against KCTD9 stands 1.31 (active); under CAGUUCCAGAUGAACCAUATT against DHDDS, 0.0122.
Take GGUUGGUGAUGUCAAGUAUTT against CDKL2: the median seed-adjusted z-score was -0.293.
The figure for GCCGUGACCUACUUCAUCATT against SLC29A4 is 0.0192; for GGACCCUACCAGAACUACATT against SEMA6D it is 0.0624.
For the sequence UCGAUGUACUGGAGACGGATT against NUCB1, the median seed-adjusted z-score was 0.232.
As for GGGUUCCAGUAACCAGUGATT against RPP21, the median seed-adjusted z-score was -1.09 (active).
In the case of GCUACACUCAACUACCUGATT against ADCY5, the median seed-adjusted z-score is -0.123.
The figure for CAAACGAUCUGAAGGUGAATT against AKTIP is -0.194; for GCAGAACUGACAGUCGAUATT against DMTF1 it is 0.396; for CUCUCGUACUUUGAACCUATT against PANK3 it is -0.185.
The figure for GAACCACAAUGUUAACAAUTT against CYBRD1 is 0.623.
On to GGACAUGUUCUACUCUUCATT against LRP5, for which the median seed-adjusted z-score is -1 (active).
The figure for AAGACUCACUUGUUCAACATT against ZNF772 is 0.817; for CAUGCACGGAGAGCCCAAATT against RPUSD3 it is 0.303.
The figure for GCAAGGUUCCUAGCGUGUATT against VCAM1 is 0.19.
The figure for GGAACAUAGUCUUCAGGUATT against KIF20A is 0.906.
For the sequence GGGUCAUCCGAGAUUCUCATT against DLG5, the median seed-adjusted z-score is 0.467.
Under “GAAGAAAUGUUGUUCGAAUTT against KAL1” stands 0.0824.
As to GGAACGAGAUUGUCAGAUUTT against POLR2B, the median seed-adjusted z-score is -4.81 (active).
With GGACAUUUCAUGAGUCAUUTT against 8-Mar, the median seed-adjusted z-score was -0.106.
In the case of AGACCUAGCUUUAGCACAATT against ZFAND2B, the median seed-adjusted z-score is 0.
For the sequence CCAGACAGGAGGAACCAUATT against HDAC11, the median seed-adjusted z-score was 0.259.
The figure for GAGUGAGACUGGGACAAGATT against TAPBP is -0.786.
For the sequence GAGUUCACCCAGAUCGAAATT against CHMP6, the median seed-adjusted z-score was -1.81 (active).
GGGUAACUGUUGAUAACCATT against POGK: the median seed-adjusted z-score was 0.938.
Under AUAUCAGGCUGGUUUACAATT against PLA2G15 stands 0; under GAAUAAGUGACUAUCCAAATT against SENP2, 0.
Under GAGCCACACUUUCAAGUAATT against CRIP1 stands -0.622.
In the case of UCUCAGAUCUCUUCCCAGATT against ROBO4, the median seed-adjusted z-score was -0.431.
Under GCCCAGUUGCUUAACGAAUTT against ACVR2A stands -0.22.
The figure for GGUUCGUGAAGUUCGUAAATT against UTP3 is -1.08 (active); for GAACUCAUGUCCGACAUAATT against STX1A it is 0.
Under UGACGACACUGACCGCAGATT against UBE2S stands 0.348; under CGUGCGGACAAUAAGCAAATT against MYO1C, 0.566.
For the sequence CAAAGAUUCUGACUGAUGATT against GPATCH4, the median seed-adjusted z-score is -0.519.
Under GCUCAUAAAUGAGAAGCUATT against PCDHB16 stands -0.523; under GAACAACUCUUGUGAGAUUTT against STC2, -0.00039; under GGAACACUAUGAUGAGUUUTT against U2AF1, 2.08 (active).
The figure for GUGGUUUCUUGAUCUGAAATT against HSDL2 is -0.0717; for GGCAAGAGCUUGUAUCCAATT against CCNG1 it is 0.131.
The figure for GAGUUUCUGUCCAAACUGATT against IL17RA is -1.29 (active); for GACACCUUCUUAGACGAUATT against AMPD1 it is 0.378; for GGAGUUCAUCCGUCAAGUUTT against BIRC3 it is -0.644.
Turning to UCCUAACCUCAGAAACUGATT against CAPS, the median seed-adjusted z-score was -1.25 (active).
Consider CAAGAGAUAUCAUCGAUUATT against ZRANB3, for which the median seed-adjusted z-score is 0.0516.
Under GAUUGAUAGAAGCACCCUATT against DCC stands 0.303; under UGCAGCCUCUCCAAACUUATT against SP6, -0.176.
As to CGUAUAUAGAGUUCUCAGATT against PABPN1, the median seed-adjusted z-score is -0.757.
Consider GGACCUAGUGUGAGCAUAATT against COL14A1, for which the median seed-adjusted z-score was 0.19.
